Screens: PubChem, The Scripps Research Institute Molecular Screening Center
Hits are enriched below; roughly 2% of the tested compounds scored in any of these assays.
CHRM4 antagonist = CHRM4 antagonism in calcium assay. actives 0.73% (n = 360,000). CHO-hM4 cells, ACh EC80, Fluo-8 calcium fluorescence. inhibition, % at 3 µM. P08173;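 active means inhibition above its plate's cutoff, the mean inhibition of sample wells plus 3 SD, cut at about 27% in these data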;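 further: 0% = acetylcholine EC80 with DMSO and 100% = DMSO without agonist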
Target sequence (P08173 whole entry, looked up): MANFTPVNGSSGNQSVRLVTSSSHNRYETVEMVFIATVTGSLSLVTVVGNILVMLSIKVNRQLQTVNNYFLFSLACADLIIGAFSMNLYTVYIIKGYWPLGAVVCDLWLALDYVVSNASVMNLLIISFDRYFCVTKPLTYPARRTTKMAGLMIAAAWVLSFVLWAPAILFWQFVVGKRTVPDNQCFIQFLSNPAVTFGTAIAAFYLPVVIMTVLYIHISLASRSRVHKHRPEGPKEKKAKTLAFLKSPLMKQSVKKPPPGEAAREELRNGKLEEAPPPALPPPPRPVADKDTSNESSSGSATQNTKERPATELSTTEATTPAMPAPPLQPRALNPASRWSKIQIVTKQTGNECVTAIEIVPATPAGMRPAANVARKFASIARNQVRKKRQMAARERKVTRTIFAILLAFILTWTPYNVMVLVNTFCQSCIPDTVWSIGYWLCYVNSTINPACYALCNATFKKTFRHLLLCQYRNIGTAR
M1 ag parental = counter-screen for M1 agonists: effect in parental CHO-K1 cells. Fluo-8 calcium fluorescence; scaled to maximal ATP response, vehicle zero. activation, % at 3 µM. actives 0.48% (n = 360,000). AID 602248; in the data active means activation above about 15%;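 further: untransfected CHO-K1 host cells lacking M1 receptor as counterscreen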
CHO-K1 Ca PAM = M1 PAM counterscreen hit in parental CHO-K1 cells. ATP EC20, Fluo-8 calcium fluorescence; 0% at ATP EC20, 100% at ATP max. activation, % at 3 µM. actives 0.02% (n = 360,000). AID 602247;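 active means activation above the run cutoff, the mean activation of all test compounds plus 3 SD, cut at about 40% in these data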;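 further: peak over basal fluorescence ratio in a 140 s read after ATP addition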
M4 PAM = positive allosteric modulators of human muscarinic M4 receptor | P08173 | CHO-K1 hM4/Gqi5, Fluo-8 calcium fluorescence, ACh EC20; 0% = ACh EC20, 100% = maximal ACh | activation, % at 3 µM | AID 624126 | actives 0.4% (n = 360,000);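 active means activation above its plate's cutoff, the mean activation of sample wells plus 3 SD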
CHO-K1 Ca antag = M1 antagonist counterscreen hit in parental CHO-K1 cells; ATP-induced calcium, Fluo-8 fluorescence; inhibition, % at 3 µM; actives 0.6% (n = 360,000); AID 602250;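 active means inhibition above a per-plate cutoff, the plate's mean sample inhibition plus 3 SD, cut at about 24% in these data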;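 further: 0% = DMSO plus EC80 ATP and 100% = DMSO alone without ATP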
CHRM4 agonist = agonists of human muscarinic M4 receptor (CHRM4); P08173; CHO-K1 hM4/Gqi5, Fluo-8 calcium fluorescence; vehicle 0%, full acetylcholine response 100%; activation, % at 3 µM; actives 0.14% (n = 360,000);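 active means activation above the run mean over all test wells plus 3 SD, cut at about 32% in these data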;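 further: peak over basal fluorescence ratio per well then scaled between controls; 0% = DMSO wells and 100% = acetylcholine at EC100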
Active calls of the source: *; . = no result shown.

SMILES	CHRM4 antagonist	M1 ag parental	CHO-K1 Ca PAM	M4 PAM	CHO-K1 Ca antag	CHRM4 agonist
COc1ncnc2c1cnn2-c1ccccc1	-16	0	8	27*	-1	1
COCCCn1c(C23CC4CC(CC(C4)C2)C3)n[nH]c1=S	-3	0	-8	3	10	1
O=C(O)Cc1ccc(NC(=O)Nc2ccc3c(c2)OCO3)cc1	9	2	-8	5	-12	0
CC(=O)c1c(C)[nH]c(C(=O)COC(=O)c2cc(S(=O)(=O)N(C)c3ccccc3)ccc2Cl)c1C	-8	2	17	-1	-8	2
O=C1/C(=C/c2cccc(F)c2)Oc2cc(O)ccc21	10	15*	-7	-4	-14	28
CC1CCCN(CCCCOc2cccc(Br)c2)C1 (stereo not drawn)	35*	1	9	-18	7	4
Cc1cc(C)cc(NS(=O)(=O)c2c(C)[nH]c(=O)[nH]c2=O)c1	-10	2	4	4	27*	1
O=C(Nc1ccc(Cl)cc1)c1ccc(OCC2CCCO2)cc1 (stereo not drawn)	-7	26*	2	-4	9	7
Cc1ccc(N(C)C(=O)CCNC(=O)Cn2cnc3ccccc3c2=O)cc1C	-10	1	17	5	35*	2
Cc1ccc(Cl)cc1NC(=O)CSc1sc2c(O)cc(=O)[nH]c2c1C#N	4	1	0	-1	-9	1
CC1(C(=O)NCc2ccc(C(F)(F)F)cc2)CCN1Cc1cc2ccccc2o1 (stereo not drawn)	-35	1	2	-10	-12	-1
Clc1ccc2ccc3cccnc3c2n1	4	0	-7	-3	5	0
Cc1ccc(-n2c(Cc3cccs3)nnc2SCC(=O)Nc2ccc(S(N)(=O)=O)cc2)cc1	4	0	-8	9	25*	-2
O=C(O)c1ccc(Cl)c(S(=O)(=O)N(Cc2ccccc2)c2ccc(F)cc2)c1	-1	0	11	-1	-10	-1
CCN(/C=N/c1sc2c(c1C#N)CCCCC2)CC	1	0	0	0	1	-1
C=CC[C@@H](CC(=O)N[C@@H](CO)Cc1ccccc1)C(=O)N[C@H](C)COC(=O)[C@@H](CC=C)Cc1ccc(F)cc1	5	-1	-3	26*	-13	2
CN(C)c1ccc(C=c2c3ccccc3n3c2c2ccccc2[n+]3C)cc1	33*	-1	-16	-8	6	4
COc1cccc(C(=O)Nc2ccccc2N2CCOCC2)c1	-6	91*	3	5	68*	1
Cc1cccc(C(=O)NC(=S)NNC(=O)c2ccccc2Cl)c1	5	71*	-4	-8	3	40*
CC1COC(c2cccn2Cc2ccccc2Cl)=N1 (stereo not drawn)	7	0	-4	0	-3	0
CCN1C(=O)/C(=C\c2ccc3c(c2)OCO3)C(C(=O)OC)=C1C	7	1	-3	-1	0	1
COc1cccc(CC(=O)Nc2ccccc2N2CCCC2)c1	5	0	-9	-2	0	0
OC(c1cc(C(F)(F)F)nc2c(Cl)cc(Cl)cc12)C1CCCCN1 (stereo not drawn)	-1	18*	15	6	-1	14
Cn1cccc1/C=N/n1c(-c2ccco2)n[nH]c1=S	-1	1	-3	2	8	1
COc1ccc(-c2cn3cccnc3n2)cc1NC(=O)C1CCCC1	-3	0	-7	6	-3	0
SMILES	CHRM4 antagonist	M1 ag parental	CHO-K1 Ca PAM	M4 PAM	CHO-K1 Ca antag	CHRM4 agonist
CC(C(=O)O)c1ccc(N2Cc3ccccc3C2=O)cc1 (stereo not drawn)	40*	0	-9	-14	15	1
CN(C)CC/C=C1/c2ccc(F)cc2Sc2ccc(Cl)cc21	100*	7	22	-16	-11	12
O=C(COc1ccc2ccccc2c1)Nc1ccncc1	13	14	0	-15	24*	12
Cc1cc(/C=N/NC(=O)C(=O)NCc2ccccn2)c(C)n1-c1cccc(Br)c1	-9	1	15	-7	-13	4
CC1=NOC(=O)/C1=C\c1ccc(-c2cccc(Cl)c2)o1	54*	4	13	3	15	6
N#C/C(=C\c1ccc(O)cc1)C(=O)N1CCCC1	6	1	-5	-10	-5	0
CCCN1CNC(=S)N(c2cccc(C)c2)C1	6	3	-15	0	-3	7
Fc1ccccc1C(c1nnnn1Cc1ccc2c(c1)OCO2)N1CCN(Cc2ccco2)CC1 (stereo not drawn)	-4	2	16	-3	-5	8
CS(=O)(=O)Nc1ccc(C(=O)NCc2ccccn2)cc1	2	0	14	0	-8	1
COc1cc(OC)c2c(-c3ccccc3)cc(=O)oc2c1C(CCN1CCCCC1)c1ccc(N(C)C)cc1 (stereo not drawn)	0	3	18	1	-11	10
CCCCn1c(=O)[nH]c(=O)c2c(C(=O)OCC)cc(-c3cccs3)nc21	1	0	17	3	-9	1
COCCCNC(=O)/C(C#N)=C1\N=C(NC(=O)c2cccs2)c2ccccc21	6	0	-12	-1	4	2
Cc1ccc(Sc2ncccc2[N+](=O)[O-])cc1	2	-1	10	-6	-10	-1
COc1ccc(OC)c(-n2c(SCC(=O)NCc3ccco3)nnc2-c2c[nH]c3ccccc23)c1	40*	0	7	-12	6	0
CN(C)CC/C=C1\c2ccccc2Sc2cc(F)c(Cl)cc21	99*	2	25	-66	-5	17
CC(c1ccccc1)N(CCC(c1ccccc1)C1CCOC(C)(C)C1)C(=O)c1ccco1 (stereo not drawn)	-5	3	21	-8	-1	4
CNC[C@@H]1Oc2c(NC(=O)Nc3ccc(F)cc3)cccc2C(=O)N([C@H](C)CO)C[C@@H]1C	-3	0	11	9	-10	1
O=C(Nc1nc2ccc(F)cc2s1)C1CCN(S(=O)(=O)c2cc([N+](=O)[O-])ccc2Cl)CC1	27*	7	2	-6	32*	10
Cc1cc(OCC(=O)Nc2ccncc2)cc(C)c1Br	14	10	-5	0	25*	11
CCOc1ccc(NC(=O)COC(=O)c2cc(=O)c3ccccc3o2)cc1	-6	0	16	11	-18	-1
COc1ccccc1S(=O)(=O)N(C)C[C@H]1Oc2cc(C#CCC3CCCC3)ccc2S(=O)(=O)N([C@H](C)CO)C[C@H]1C	1	0	0	0	3	1
O=C(O)c1cccc(NC(=S)NC(=O)c2ccc(-c3ccccc3)cc2)c1	3	0	-8	-5	1	1
